# This excerpt belongs to a sample that is enriched for the strongest signals.
# B1: TIM1 (protein)
# chain: ADGIQSVKVGGEAGPSVTLPCHYSGAVTSMCWNRGSCSLFTCQNGIVWTNGTHVTYRKDTRYKLLGDLSRRDVSLTIENTAVSDSGVYCCRVEHRGWFNDMKITVSLEIVPPHHHHHH
# Columns and labels:
# Experiment in all cases: glycan array binding signal (z-score within array); higher = stronger binding
# Settings in all cases: glycan notation: IUPAC condensed, linker removed
# [1] = biological target: Fuc(a1-2)Gal(b1-3)GlcNAc(b1-2)Man(a1-3)[Fuc(a1-2)Gal(b1-3)GlcNAc(b1-2)Man(a1-6)]Man(b1-4)GlcNAc(b1-4)[Fuc(a1-6)]GlcNAc
# In short: (§1)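 Arrays were curated from the Consortium for Functional Glycomics database, 3228 in total, and kept only where the protein sequence was available. Binding is expressed as a within-array Z-score. This score was averaged across arrays of the same protein sequence at different concentrations or buffers and across linkers, and negative values can be read as non-binding.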
# [2] = biological target: Fuc(a1-2)Gal(b1-3)GlcNAc(b1-3)GalNAc
# In short: as §1
# [3] = biological target: Fuc(a1-2)Gal(b1-4)[Fuc(a1-3)]GlcNAc(b1-2)Man(a1-3)[Fuc(a1-2)Gal(b1-4)[Fuc(a1-3)]GlcNAc(b1-2)Man(a1-6)]Man(b1-4)GlcNAc(b1-4)[Fuc(a1-6)]GlcNAc
# In short: as §1
# [4] = biological target: Fuc(a1-2)Gal3S(b1-4)GlcNAc
# In short: as §1
# [5] = biological target: Fuc(a1-2)[Gal(a1-3)]Gal(b1-4)GlcNAc(b1-3)[Fuc(a1-2)[Gal(a1-3)]Gal(b1-4)GlcNAc(b1-6)]GalNAc
# In short: as §1
# [6] = biological target: Fuc(a1-2)[GalNAc(a1-3)]Gal(b1-3)GlcNAc
# In short: as §1
# [7] = biological target: Fuc(a1-2)[GalNAc(a1-3)]Gal(b1-4)GlcNAc(b1-2)Man(a1-3)[Fuc(a1-2)[GalNAc(a1-3)]Gal(b1-4)GlcNAc(b1-2)Man(a1-6)]Man(b1-4)GlcNAc(b1-4)[Fuc(a1-6)]GlcNAc
# In short: as §1
# Fuc(a1-4)GlcNAc = biological target: Fuc(a1-4)GlcNAc
# In short: as §1
# [8] = biological target: Gal(a1-3)Gal(b1-3)GlcNAc(b1-3)GalNAc
# In short: as §1
# [9] = biological target: Gal(a1-3)Gal(b1-3)[Fuc(a1-4)]GlcNAc(b1-2)Man(a1-3)[Gal(a1-3)Gal(b1-3)[Fuc(a1-4)]GlcNAc(b1-2)Man(a1-6)]Man(b1-4)GlcNAc(b1-4)GlcNAc
# In short: as §1
# [10] = biological target: Gal(a1-3)Gal(b1-4)GlcNAc(b1-2)Man(a1-3)[Gal(a1-3)Gal(b1-4)GlcNAc(b1-2)Man(a1-6)]Man(b1-4)GlcNAc(b1-4)GlcNAc
# In short: as §1
# [11] = biological target: Gal(a1-4)Gal(b1-4)GlcNAc(b1-2)Man(a1-3)[Gal(a1-4)Gal(b1-4)GlcNAc(b1-2)Man(a1-6)]Man(b1-4)GlcNAc(b1-4)GlcNAc
# In short: as §1
# Gal(b1-3)GlcNAc6S = biological target: Gal(b1-3)GlcNAc6S
# In short: as §1
# [12] = biological target: Gal(b1-3)[Fuc(a1-4)]GlcNAc
# In short: as §1
# [13] = biological target: Gal(b1-4)GalNAc(a1-3)[Fuc(a1-2)]Gal(b1-4)GlcNAc
# In short: as §1
# Gal(b1-4)GlcNAc(b1-2)Man = biological target: Gal(b1-4)GlcNAc(b1-2)Man
# In short: as §1
# [14] = biological target: Gal(b1-4)GlcNAc(b1-3)Gal(b1-4)GlcNAc(b1-2)Man(a1-3)[Gal(b1-4)GlcNAc(b1-3)Gal(b1-4)GlcNAc(b1-2)Man(a1-6)]Man(b1-4)GlcNAc(b1-4)GlcNAc
# In short: as §1
# [15] = biological target: Gal(b1-4)GlcNAc(b1-3)Gal(b1-4)GlcNAc(b1-3)Gal(b1-4)GlcNAc(b1-2)Man(a1-3)[Gal(b1-4)GlcNAc(b1-3)Gal(b1-4)GlcNAc(b1-3)Gal(b1-4)GlcNAc(b1-2)Man(a1-6)]Man(b1-4)GlcNAc(b1-4)GlcNAc
# In short: as §1
# [16] = biological target: Gal(b1-4)GlcNAc(b1-3)Gal(b1-4)GlcNAc(b1-3)Gal(b1-4)GlcNAc(b1-3)Gal(b1-4)GlcNAc(b1-2)Man(a1-3)[Gal(b1-4)GlcNAc(b1-3)Gal(b1-4)GlcNAc(b1-3)Gal(b1-4)GlcNAc(b1-3)Gal(b1-4)GlcNAc(b1-2)Man(a1-6)]Man(b1-4)GlcNAc(b1-4)GlcNAc
# In short: as §1
# [17] = biological target: Gal(b1-4)GlcNAc(b1-3)Gal(b1-4)GlcNAc(b1-3)Gal(b1-4)GlcNAc(b1-3)Gal(b1-4)GlcNAc(b1-2)Man(a1-3)[Gal(b1-4)GlcNAc(b1-3)Gal(b1-4)GlcNAc(b1-3)Gal(b1-4)GlcNAc(b1-3)Gal(b1-4)GlcNAc(b1-2)Man(a1-6)]Man(b1-4)GlcNAc(b1-4)[Fuc(a1-6)]GlcNAc
# In short: as §1
# [18] = biological target: Gal(b1-4)GlcNAc(b1-3)Gal(b1-4)GlcNAc(b1-3)Gal(b1-4)GlcNAc(b1-3)Gal(b1-4)GlcNAc(b1-3)Gal(b1-4)GlcNAc(b1-2)Man(a1-3)[Gal(b1-4)GlcNAc(b1-3)Gal(b1-4)GlcNAc(b1-3)Gal(b1-4)GlcNAc(b1-3)Gal(b1-4)GlcNAc(b1-3)Gal(b1-4)GlcNAc(b1-2)Man(a1-6)]Man(b1-4)GlcNAc(b1-4)[Fuc(a1-6)]GlcNAc
# In short: as §1
# [19] = biological target: Gal(b1-4)GlcNAc(b1-3)Gal(b1-4)GlcNAc(b1-3)[Gal(b1-4)GlcNAc(b1-3)Gal(b1-4)GlcNAc(b1-6)]GalNAc
# In short: as §1
# Gal6S(b1-3)GlcNAc6S = biological target: Gal6S(b1-3)GlcNAc6S
# In short: as §1
# Gal6S(b1-4)GlcNAc = biological target: Gal6S(b1-4)GlcNAc
# In short: as §1
# [20] = biological target: GalNAc(a1-3)GalNAc(b1-3)Gal(a1-4)Gal(b1-4)Glc
# In short: as §1
# [21] = biological target: GalNAc(b1-3)Gal(a1-4)Gal(b1-4)GlcNAc
# In short: as §1
binder,measurement,setting,value
B1,glycan array binding signal (z-score),[1],-0.132
same,glycan array binding signal (z-score),[2],-0.153
same,glycan array binding signal (z-score),[3],0.121
same,glycan array binding signal (z-score),[4],-0.264
same,glycan array binding signal (z-score),[5],1.94
same,glycan array binding signal (z-score),[6],-0.189
same,glycan array binding signal (z-score),[7],-0.187
same,glycan array binding signal (z-score),Fuc(a1-4)GlcNAc,8.15
same,glycan array binding signal (z-score),[8],-0.169
same,glycan array binding signal (z-score),[9],0.01
same,glycan array binding signal (z-score),[10],0.343
same,glycan array binding signal (z-score),[11],-0.176
same,glycan array binding signal (z-score),Gal(b1-3)GlcNAc6S,-0.212
same,glycan array binding signal (z-score),[12],-0.25
same,glycan array binding signal (z-score),[13],-0.212
same,glycan array binding signal (z-score),Gal(b1-4)GlcNAc(b1-2)Man,0.009
same,glycan array binding signal (z-score),[14],7.65
same,glycan array binding signal (z-score),[15],3.39
same,glycan array binding signal (z-score),[16],0.208
same,glycan array binding signal (z-score),[17],0.223
same,glycan array binding signal (z-score),[18],-0.05
same,glycan array binding signal (z-score),[19],2.45
same,glycan array binding signal (z-score),Gal6S(b1-3)GlcNAc6S,-0.043
same,glycan array binding signal (z-score),Gal6S(b1-4)GlcNAc,-0.175
same,glycan array binding signal (z-score),[20],-0.178
same,glycan array binding signal (z-score),[21],0.287
